Results taken from PubChem BioAssay (Tox21).
Results filed as inconclusive are left out. Active and inactive are the calls of the source. The call rests on the fitted dose curve; in most records, active means well fitted cell-killing curve with a large enough effect in the repeat runs; inconclusive means weak or mixed curves, or effect the other way; inactive means flat fitted curve, though single readings scatter.

Assay: qHTS RealTime-Glo MT Cell Viability Assay in HEK293 cells - 16 hour (AID 1224872); further: top concentration of the series differs between compounds; nearly all actives have a fitted effect of over 50% in size
Settings: RealTime-Glo luminescence; series mostly up to 76.8 µM
Description: National Center for Advancing Translational Sciences [NCATS]
NIH Chemical Genomics Center [NCGC]
U.S. Environmental Protection Agency [EPA]
National Institutes of Environmental Health Sciences [NIEHS]
National Toxicology Program [NTP]
U.S. Food and Drug Administration [FDA]
Measure of cell viability is critical in the cell-base assay. Analysis of cell viability is necessary for the characterization of cell responses to cytotoxic drugs and environmental stress. A RealTime-Glo MT Cell Viability Assay to monitor cell viability in real time of continues cell culture during 40 hours of compound treatment was used to screen Tox21 10K library compounds in Hek293 cells. The RealTime-Glo MT Cell Viability Assay is a nonlytic, homogeneous, bioluminescent method to measure cell viability in real time using a simple, plate-based method. The assay involves adding NanoLuc luciferase and a cell-permeant prosubstrate to cells in culture. Viable cells reduce the proprietary prosubstrate to generate a substrate for NanoLuc luciferase. This substrate diffuses from cells into the surrounding culture medium, where it is rapidly used by the NanoLuc Enzyme to produce a luminescent signal. The signal correlates with the number of viable cells, making the assay well suited for cytotoxicity studies.
Tox21 Assay Protocol Summary:
The mixture of Hek293 cell suspension and reagents were dispensed at 600cells/6 ul/well in 1536-well tissue culture treated black solid bottom plates using a Multidrop dispenser. After the assay plates were incubated at a 37 C/5% CO2 incubator for 5 hours, 23 nL of compounds dissolved in DMSO, positive and negative controls was transferred to the assay plate by a pintool work station. The plates were incubated at 37 C for 40 hours. The luminescence intensity were measured at 0h, 8h, 16h, 24h, 32h and 40h time points using ViewLux plate reader during compound treatment.
On the % scale 0 is the no-effect control and ±100 the full control effect.

SMILES	outcome	activity change, negative = cytotoxicity
Nc1nc(Cl)cc(Cl)n1	inactive	
CC(CC(=O)Cl)CC(C)(C)C (stereo not given)	inactive	
CC(C)(C)C(=O)NCCCC(=O)O	inactive	
C=COCCCCO	inactive	
C[C@]12C=CC(=O)C=C1[C@@H](F)C[C@@H]1[C@@H]2[C@@H](O)C[C@@]2(C)[C@H]1CC[C@]2(O)C(=O)CO	inactive	
C=CC(=O)CC	inactive	
C[C@H]1COc2c(C3(N)CC3)c(F)cc3c(=O)c(C(=O)O)cn1c23	inactive	
O=C(O)CCC(=O)Nc1ccc(S(=O)(=O)Nc2nccs2)cc1	inactive	
CCCCCCCCCCCCCCCCN(C)C		5.86% [at 6.97 µM] (inactive)
CCCCCCCCS(=O)(=O)O	inactive	
NC[C@H]1O[C@H](O[C@H]2[C@H](O)[C@@H](O[C@H]3O[C@H](CO)[C@@H](O)[C@H](N)[C@H]3O)[C@H](N)C[C@@H]2N)[C@H](N)[C@@H](O)[C@@H]1O		6.75% [at 15.8 µM] (inactive)
CC(=O)Nc1ccc(S(=O)(=O)Nc2cc(C)on2)cc1	inactive	
Cc1ccc(Br)cc1	inactive	
CC(=O)OC/C=C(/C)CCC=C(C)C	inactive	
CC(C)(C)c1ccc(N)cc1	inactive	
NNC(=O)OCc1ccccc1	inactive	
CCCC(=O)C(CC)Sc1ccoc1C (stereo not given)	inactive	
CC(C)(Sc1cc(C(C)(C)C)c(O)c(C(C)(C)C)c1)Sc1cc(C(C)(C)C)c(O)c(C(C)(C)C)c1	inactive	
CCCCCCC(O)CO (stereo not given)	inactive	
CCC(C)c1nccnc1OC (stereo not given)	inactive	

SMILES	outcome	activity change, negative = cytotoxicity
C[C@@H]1CC[C@@]2(OC1)O[C@H]1C[C@H]3[C@@H]4CC[C@H]5C[C@@H](O)CC[C@]5(C)[C@H]4CC(=O)[C@]3(C)[C@H]1[C@@H]2C		-0.344% [at 6.97 µM] (inactive)
Cc1cc(N)no1	inactive	
O=c1c(O)c(O)c1=O	inactive	
CCCCCCC(=O)c1ccccc1	inactive	
C[Si](C)(C)O[Si](O)(O)O	inactive	
C=CCOC(=O)CCCCCCCC	inactive	
O=C(O)Cc1c(Cl)ccc(Cl)c1Cl	inactive	
N=C(N)N1CCc2ccccc2C1		1.8% [at 6.97 µM] (inactive)
CC(C)(C)OC=O	inactive	
CC(=O)SCC(CC(=O)c1ccc(C)cc1)C(=O)O (stereo not given)	inactive	
C=CCN(CC=C)CC=C	inactive	
COC(=O)/C=C(\C)CCC=C(C)C	inactive	
CC(CN1CC(=O)NC(=O)C1)N1CC(=O)NC(=O)C1 (stereo not given)	inactive	
CCCC(=O)CC	inactive	
N#Cc1cc(NC(=O)C(=O)O)c(Cl)c(NC(=O)C(=O)O)c1	inactive	
CC1(C)C(=O)C(C)(C)C1=O	inactive	
CCCCCCCC(=O)N(C)C	inactive	
Cc1ccc2ccccc2n1	inactive	
Cc1ccc(N)nc1	inactive	
CCCCCCCCCCCCCCBr	inactive	
